# Molecular target: Solute carrier family 2, facilitated glucose transporter member 1 (Homo sapiens) (UniProt P11166)
# Assay: ST_JUDE_LEISH: Cytotoxicity at 2uM final concentration against transgenic Leishmania Mexicana promastigotes LmGLUT1 that are glucose transport deficient and complemented with the human glucose transporter GLUT1. Activity is measured by DNA content using SYBR green in vitro
# Assay type: functional
# Solute carrier family 2, facilitated glucose transporter member 1 (Homo sapiens), sequence (P11166 whole entry): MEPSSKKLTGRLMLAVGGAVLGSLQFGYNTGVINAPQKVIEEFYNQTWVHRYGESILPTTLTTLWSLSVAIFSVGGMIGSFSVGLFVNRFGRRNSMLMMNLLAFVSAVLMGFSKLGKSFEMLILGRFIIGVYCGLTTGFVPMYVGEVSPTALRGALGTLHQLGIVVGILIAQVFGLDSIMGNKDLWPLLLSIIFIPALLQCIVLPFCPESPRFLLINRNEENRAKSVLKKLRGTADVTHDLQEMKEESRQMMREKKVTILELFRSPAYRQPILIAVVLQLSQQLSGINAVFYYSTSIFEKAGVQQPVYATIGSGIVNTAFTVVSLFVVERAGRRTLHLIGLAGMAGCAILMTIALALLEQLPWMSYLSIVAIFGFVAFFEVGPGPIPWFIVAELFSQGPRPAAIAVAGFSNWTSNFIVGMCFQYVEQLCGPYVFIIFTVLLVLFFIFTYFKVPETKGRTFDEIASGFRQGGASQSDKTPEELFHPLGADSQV
row,SMILES,inhibition [%]
1,CCCCC(=O)Nc1nc2ccc([N+](=O)[O-])cc2s1,1.98
2,CC(NC(=O)c1cc(-c2ccccc2)nc2c1cnn2C(C)C)C1CC1 (stereo not given),1.45
3,CC(Cc1ccc(NC(=O)c2ccc(CNCCc3ccccc3)cc2)cc1)NCCc1cccc(Cl)c1 (stereo not given),68.9
4,O=C(Nc1ccc(S(=O)(=O)NCCCN2CCOCC2)cc1)c1cc(-c2ccccc2)[nH]n1,1.2
5,COc1ccc(C2CCN(CCCCNC(=O)c3ccc(NC(=O)c4ccc(Cl)cc4)cc3)C2)c(OC)c1 (stereo not given),-0.08
6,CCOc1ccc2[nH]c(C)cc(=NN=Cc3ccncc3)c2c1,0.75
7,Cc1[nH]c(C)c(-c2ccc(-c3ccc(C(F)(F)F)cc3C(F)(F)F)nc2)c(=O)c1Br,-0.49
8,Cc1ccc(-c2ccn(Cc3cccc(OCc4ccccc4)c3)n2)cn1.Cc1ccc(-c2ccnn2Cc2cccc(OCc3ccccc3)c2)cn1,2.15
9,Cc1cccc(CNc2nc(C)cc(NCCC(=O)NCCOc3ccccc3)n2)c1,6.22
10,N#Cc1ccc(-c2ccc(C(=O)NC3CCN(CCN4CCc5c(cccc5C(F)(F)F)C4)CC3)cc2)cc1,-0.45
11,CCOC(=O)COc1cccc(CNc2ccc3nc(N)nc(N)c3c2)c1,2.95
12,CN1CCN(CCCN(Cc2ccc(-c3cccc(CNC4CCCC4)c3)cc2)C(=O)Nc2ccccc2)CC1,9.1
13,CN(C)CCOc1ccc2c(c1)OC(C)(C)C=C2c1cccc2ccccc12,4.01
14,COc1ccc2nccc([C@@H](O)CN3CCC(NCC(=O)Nc4cc(F)cc(F)c4)CC3)c2n1,37.8
15,COc1ccc(CN2CCCC(C(=O)c3ccc(C(F)(F)F)cc3)C2)c(O)c1 (stereo not given),4.79
16,CCOC(=O)c1ccc(NC(=O)Nc2ccc(-c3ccc(-c4nc5cccc(C)c5[nH]4)s3)cc2)cc1,1.67
17,Fc1ccc(COc2ccc(Nc3ncnc4ccc(I)cc34)cc2Cl)cc1,20.3
18,COc1cccc2sc(N3CCN(C(=O)c4ccc([N+](=O)[O-])o4)CC3)nc12,2.53
19,CN(C)CCCOc1ccc(-c2nc(-c3ccc4c(c3)CCC4=NO)c(-c3ccncc3)[nH]2)cc1,2.55
20,CCOC(=O)c1ccc(NC(=O)N[C@@H](Cc2ccc(O)cc2)C(=O)NC2CCN(Cc3ccc4c(c3)OCO4)CC2)cc1,0.57

row,SMILES,inhibition [%]
1,COc1ccc(-c2cc(C(=O)Nc3ccc4[nH]c(-c5ccccc5)nc4c3)[nH]n2)cc1,13.1
2,CC(C)Cc1nc(N2CCOCC2)c2nnn(Cc3ccccc3)c2n1,3.23
3,O=C(/C=C/c1ccc(Cl)c(Cl)c1)NCCCCCCN1CCCN(C(=O)Nc2ccc(Cl)c(C(F)(F)F)c2)CC1,-1.95
4,COc1cc(OC)cc(C(=O)Nc2ccc(Nc3nc(C)cc(N(C)C)n3)cc2)c1,6.01
5,O=C(Nc1ccc(OC(F)(F)F)cc1)NC1CCN(c2ccnc3ccccc23)CC1,6.11
6,O=C(c1cccc(-c2cccc(-c3nc4cc(F)ccc4[nH]3)c2)c1)N1CCCCC1CN1CCC(O)C1 (stereo not given),0.52
7,O=[N+]([O-])c1ccc2c(c1)c1ccccc1n2Cc1ccccc1O,0.12
8,COc1ccc(C=NN=c2c3ccccc3[nH]c3ccccc23)c2ccccc12,6.42
9,CCCC(C)n1ccc2c3c(N)nc(N)nc3ccc21 (stereo not given),47.3
10,CN1CCN(Cc2nc(-c3ccc4c(Nc5ccc(F)c(O)c5)ccnc4c3)cs2)CC1,7.7
11,Cc1cnc2cc3c(cc2c1N1CCN(C)CC1)NCC3,-0.55
12,N#Cc1ccc(-c2ccc(C(=O)NC3CCN(CCN4CCC(c5cn(CCOC6CCCCO6)c6ccccc56)CC4)CC3)cc2)cc1 (stereo not given),14.4
13,Cc1nc(C)c(CC(=O)Nc2ccc(-c3cccc(-c4nc5cccc(C)c5[nH]4)c3)cc2)s1,2.82
14,c1ccc(-c2cc(NCCCCNc3cc(-c4ccccc4)nc4ccccc34)c3ccccc3n2)cc1,6.88
15,Cc1c(C(=O)Nc2cc(Sc3ccc(F)cc3)cc([N+](=O)[O-])c2)sc2ncn(Cc3ccccc3F)c(=O)c12,9.44
16,COCCN1CCN(Cc2ccc(-c3ccc(-c4nc5cccc(C)c5[nH]4)s3)cc2)CC1,8.84
17,CCNc1cc(C(=O)N[C@@H](Cc2ccccc2)[C@H](O)CNCCC(C)c2ccccc2)cc(N2CCCC2=O)c1 (stereo not given in full),4.77
18,O=C(NC1CCC(N2CCC(Cc3ccc(F)cc3)CC2)CC1)c1cc2ccccc2[nH]1 (stereo not given),0.56
19,CS(=O)(=O)c1ccc(-c2cnc(N)c(-c3ccc(O)cc3)c2)cc1,2.19
20,CCNc1cc(C(=O)N[C@@H](Cc2ccccc2)[C@H](O)CN[C@H](C)C(C)(C)C)cc(N2CCCCS2(=O)=O)c1,2.2

# Molecular target: Hexose transporter 1 (Plasmodium falciparum) (UniProt O97467)
# Assay: ST_JUDE_LEISH: Cytotoxicity at 2uM final concentration against transgenic Leishmania Mexicana promastigotes LmPfHT that are glucose transport deficient and complemented with the Plasmodium falciparum hexose transporter. Activity is measured by DNA content using SYBR green in vitro
# Assay type: functional
row,SMILES,inhibition [%]
1,CCCCC(=O)Nc1nc2ccc([N+](=O)[O-])cc2s1,2.81
2,CC(NC(=O)c1cc(-c2ccccc2)nc2c1cnn2C(C)C)C1CC1 (stereo not given),0.66
3,CC(Cc1ccc(NC(=O)c2ccc(CNCCc3ccccc3)cc2)cc1)NCCc1cccc(Cl)c1 (stereo not given),36
4,O=C(Nc1ccc(S(=O)(=O)NCCCN2CCOCC2)cc1)c1cc(-c2ccccc2)[nH]n1,1.66
5,COc1ccc(C2CCN(CCCCNC(=O)c3ccc(NC(=O)c4ccc(Cl)cc4)cc3)C2)c(OC)c1 (stereo not given),0.01
6,CCOc1ccc2[nH]c(C)cc(=NN=Cc3ccncc3)c2c1,0.8
7,Cc1[nH]c(C)c(-c2ccc(-c3ccc(C(F)(F)F)cc3C(F)(F)F)nc2)c(=O)c1Br,-2.4
8,Cc1ccc(-c2ccn(Cc3cccc(OCc4ccccc4)c3)n2)cn1.Cc1ccc(-c2ccnn2Cc2cccc(OCc3ccccc3)c2)cn1,1.4
9,Cc1cccc(CNc2nc(C)cc(NCCC(=O)NCCOc3ccccc3)n2)c1,3.29
10,N#Cc1ccc(-c2ccc(C(=O)NC3CCN(CCN4CCc5c(cccc5C(F)(F)F)C4)CC3)cc2)cc1,-0.02
11,CCOC(=O)COc1cccc(CNc2ccc3nc(N)nc(N)c3c2)c1,1.84
12,CN1CCN(CCCN(Cc2ccc(-c3cccc(CNC4CCCC4)c3)cc2)C(=O)Nc2ccccc2)CC1,3.98
13,CN(C)CCOc1ccc2c(c1)OC(C)(C)C=C2c1cccc2ccccc12,3.57
14,COc1ccc2nccc([C@@H](O)CN3CCC(NCC(=O)Nc4cc(F)cc(F)c4)CC3)c2n1,47.2
15,COc1ccc(CN2CCCC(C(=O)c3ccc(C(F)(F)F)cc3)C2)c(O)c1 (stereo not given),4.48
16,CCOC(=O)c1ccc(NC(=O)Nc2ccc(-c3ccc(-c4nc5cccc(C)c5[nH]4)s3)cc2)cc1,0.41
17,Fc1ccc(COc2ccc(Nc3ncnc4ccc(I)cc34)cc2Cl)cc1,5.02
18,COc1cccc2sc(N3CCN(C(=O)c4ccc([N+](=O)[O-])o4)CC3)nc12,11.9
19,CN(C)CCCOc1ccc(-c2nc(-c3ccc4c(c3)CCC4=NO)c(-c3ccncc3)[nH]2)cc1,2.33
20,CCOC(=O)c1ccc(NC(=O)N[C@@H](Cc2ccc(O)cc2)C(=O)NC2CCN(Cc3ccc4c(c3)OCO4)CC2)cc1,2.47

row,SMILES,inhibition [%]
1,COc1ccc(-c2cc(C(=O)Nc3ccc4[nH]c(-c5ccccc5)nc4c3)[nH]n2)cc1,12
2,CC(C)Cc1nc(N2CCOCC2)c2nnn(Cc3ccccc3)c2n1,1.31
3,O=C(/C=C/c1ccc(Cl)c(Cl)c1)NCCCCCCN1CCCN(C(=O)Nc2ccc(Cl)c(C(F)(F)F)c2)CC1,0.9
4,COc1cc(OC)cc(C(=O)Nc2ccc(Nc3nc(C)cc(N(C)C)n3)cc2)c1,12.8
5,O=C(Nc1ccc(OC(F)(F)F)cc1)NC1CCN(c2ccnc3ccccc23)CC1,5.45
6,O=C(c1cccc(-c2cccc(-c3nc4cc(F)ccc4[nH]3)c2)c1)N1CCCCC1CN1CCC(O)C1 (stereo not given),-0.32
7,O=[N+]([O-])c1ccc2c(c1)c1ccccc1n2Cc1ccccc1O,1.04
8,COc1ccc(C=NN=c2c3ccccc3[nH]c3ccccc23)c2ccccc12,5.85
9,CCCC(C)n1ccc2c3c(N)nc(N)nc3ccc21 (stereo not given),56.9
10,CN1CCN(Cc2nc(-c3ccc4c(Nc5ccc(F)c(O)c5)ccnc4c3)cs2)CC1,1.76
11,Cc1cnc2cc3c(cc2c1N1CCN(C)CC1)NCC3,-0.98
12,N#Cc1ccc(-c2ccc(C(=O)NC3CCN(CCN4CCC(c5cn(CCOC6CCCCO6)c6ccccc56)CC4)CC3)cc2)cc1 (stereo not given),6.81
13,Cc1nc(C)c(CC(=O)Nc2ccc(-c3cccc(-c4nc5cccc(C)c5[nH]4)c3)cc2)s1,2.89
14,c1ccc(-c2cc(NCCCCNc3cc(-c4ccccc4)nc4ccccc34)c3ccccc3n2)cc1,7.17
15,Cc1c(C(=O)Nc2cc(Sc3ccc(F)cc3)cc([N+](=O)[O-])c2)sc2ncn(Cc3ccccc3F)c(=O)c12,9.11
16,COCCN1CCN(Cc2ccc(-c3ccc(-c4nc5cccc(C)c5[nH]4)s3)cc2)CC1,6.85
17,CCNc1cc(C(=O)N[C@@H](Cc2ccccc2)[C@H](O)CNCCC(C)c2ccccc2)cc(N2CCCC2=O)c1 (stereo not given in full),5.96
18,O=C(NC1CCC(N2CCC(Cc3ccc(F)cc3)CC2)CC1)c1cc2ccccc2[nH]1 (stereo not given),0.08
19,CS(=O)(=O)c1ccc(-c2cnc(N)c(-c3ccc(O)cc3)c2)cc1,1.67
20,CCNc1cc(C(=O)N[C@@H](Cc2ccccc2)[C@H](O)CN[C@H](C)C(C)(C)C)cc(N2CCCCS2(=O)=O)c1,1.95
